Where “and” joins values, the source holds several entries; their conditions need not be identical. Identical values can stand only once. About 7,300 (2.2%) of roughly 330,000 compounds were called active. The sample as a whole holds a higher share of actives than the screen did. A number with no mark means an inactive call.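 Rule for the calls: active = inhibition of at least 40%; inactive = the rest.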

A short description of the test: growth inhibitors of tim10-1 mutant yeast, primary screen, luminescence, uHTS (AID 463190).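 Note: mutant grown at 25 °C; 0% = DMSO wells with yeast and 100% = wells holding no yeast.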 The following applies: S. cerevisiae tim10-1 ts strain growth, BacTiter-Glo, 24 h; at 20 µM; stronger effect = higher value.
In the case of `COc1ccc(S(=O)(=O)/N=C2\C=C(NS(=O)(=O)c3ccccc3)C(=O)c3ccccc32)cc1`, the inhibition (as a rule, the drop in the measured response relative to a control, in per cent) is 31.1%.

For `COC(=O)c1c(NC(=O)COc2ccc(Cl)cc2Cl)sc2c1CC(C)(C)NC2(C)C`, the inhibition is 43.6% (active).

As to `CCC(=O)Nc1nc2ccccc2n1Cc1ccccc1C`, the inhibition is 40.8% (active).

Consider `Cc1cc(C)cc(NC(=O)C2CCCN(S(=O)(=O)c3ccc4[nH]c(=O)ccc4c3)C2)c1` (stereo not given), for which the inhibition is -13.6%.

As to `Cc1ccc(CS(=O)(=O)c2ncc(Cl)c(C(=O)Nc3nnc(C)s3)n2)cc1`, the inhibition is 20.6%.

For `O=S(=O)(c1ccc(-c2ccno2)s1)N1CCCCC1`, the inhibition was 9.27%.

As to `CCc1cccc(CC)c1NC(=S)Nc1ccc2cn[nH]c2c1`, the inhibition is 18.2%.

Turning to `CCOc1ccccc1N1CCN(C(=O)c2ccc3[nH]c(C)c(C)c3c2)CC1`, the inhibition was 48.8% (active).

As to `Cn1nc(C(F)(F)F)c(C(=O)Nc2cccc(C(F)(F)F)c2)c1SCc1ccc(Cl)cc1`, the inhibition was 36%.

On to `CN(C)CCCN(C(=O)c1ccc(S(=O)(=O)N2CCCCCC2)cc1)c1nc2cc3c(cc2s1)OCCO3`, for which the inhibition was 27.4%.

`C#CCN1C(=O)C(O)(CC(=O)c2cc(OC)ccc2OC)c2ccccc21` (stereo not given): the inhibition is 41.9% (active).

Consider `CCNC(=S)N(CCc1c(C)[nH]c2ccc(C)cc12)Cc1ccco1`, for which the inhibition is 45.6% (active).

Consider `CCn1c(CNc2ccc(OC)cc2)nnc1SCC(=O)c1ccc(OC)cc1`, for which the inhibition is 25.4%.

Turning to `O=C(NCC(c1cccs1)N1CCOCC1)c1cc(Cl)ccc1[N+](=O)[O-]` (stereo not given), the inhibition was 3.29%.

In the case of `O=C(Nc1ccccc1N1CCOCC1)c1ccncc1`, the inhibition was -6.96%.

Consider `CCN(CCn1cccn1)Cc1cn[nH]c1-c1ccc(OC)cc1F`, for which the inhibition was 6.84%.

For the compound `CC1(C)CC(=O)C=C(c2ccc(Cl)c(C(F)(F)F)c2)C1`, the inhibition was 0.973%.

For the compound `CCOC(=O)c1c(NC(=O)C2CC=CCC2C(=O)O)sc(C)c1CC` (stereo not given), the inhibition is 15.4%.

Take `OCc1nc(CO)n(Cc2ccccc2)n1`: the inhibition is 4.38%.

Take `O=C(NC1CCCCCC1)c1cccnc1Sc1ccc(Cl)cc1`: the inhibition is 17.4%.

As for `COCCNC(=O)CSc1nc2c(n1-c1ccccc1)CCCC2`, the inhibition was 12%.

In the case of `CC(=O)c1ccc(NC(=O)c2ccc3c(Cl)c4c(nc3c2)CCCC4)cc1`, the inhibition was 13.3%.

Turning to `Cc1ccc(SCC2=NNC(=O)C2)cc1`, the inhibition was 33.5%.

Consider `CCOc1ccc(C(=O)NC2CCN(C(=O)Nc3ccccc3OC)CC2)cc1`, for which the inhibition is 6.63%.

For the compound `CCOC(=O)c1[nH]cnc1C(=O)Nc1ccccc1C`, the inhibition was 11.6%.

As for `Cc1nc([N+](=O)[O-])nn1C12CC3CC(CC(Br)(C3)C1)C2`, the inhibition is 27%.

For the compound `O=C(COc1ccc(Cl)cc1)NC(=S)Nc1ccccc1N1CCOCC1`, the inhibition is 4.3%.

For `Cc1cccc(NC(=S)N2CCCC(c3nc4ccccc4[nH]3)C2)c1` (stereo not given), the inhibition is 0.466%.

Consider `CS(=O)(=O)c1sc2nc(-c3ccccc3)cc(-c3ccccc3)c2c1N`, for which the inhibition is 49.2% (active).

With `Cc1cc2c(c(=O)n1C)C(C(C)C)C(C#N)=C(N)O2` (stereo not given), the inhibition is -3.2%.

With `Fc1ccc(N2CCN(Cc3cnc(Oc4ccc(Br)cc4)s3)CC2)cc1`, the inhibition is 42.4% (active).

On to `CC(C)CNC(=S)Nc1ccc(F)cc1`, for which the inhibition is 0.34%.

Take `Cc1cnc(CN(C)C(=O)CC2C(=O)NCCN2Cc2cccc(F)c2F)[nH]1` (stereo not given): the inhibition was 0.623%.

Take `COc1ccc(C2(CNC(=O)C(c3ccccc3)c3ccccc3)CCOCC2)cc1OC`: the inhibition was 15.2%.

On to `Cc1cccc(Nc2nc(-c3ccccc3)cs2)n1`, for which the inhibition is -40.5%.

As to `O=C(COC(=O)c1ccc(F)cc1)NCCCc1ccccc1`, the inhibition is 24.1%.

`CCc1ccc(C2C(C#N)=C(N)N(N(C)C)C3=C2C(=O)CCC3)s1` (stereo not given): the inhibition was 16.4%.

On to `O=C(O)COc1ccc(-c2nccc(-c3cccs3)n2)cc1`, for which the inhibition was 10.2%.

As to `CN(C(=O)COC(=O)CNC(=O)C12CC3CC(CC(C3)C1)C2)c1ccccc1`, the inhibition is 4.63%.

For the compound `Cc1cc(-c2nnc(CCC(=O)NC(c3ccccc3)c3ccccc3)o2)no1`, the inhibition is -7.23%.

As for `CC(NC(=S)Nc1ccccc1)C1COc2ccccc2O1` (stereo not given), the inhibition is 44.1% (active).

With `Cc1cccc(NC(=O)C2CCCN(C(=O)Nc3ccc(F)cc3)C2)c1C` (stereo not given), the inhibition was -25.6%.

On to `O=C(COc1ccccc1)Nc1ccc(F)cc1`, for which the inhibition is 12.1%.

As for `O=C(Cc1ccccc1)NC(=S)Nc1ccc(N2CCCCC2)cc1`, the inhibition was 38.6%.

Consider `Cc1ccc(C(=O)NNC(=O)CSc2nnc3ccccn23)cc1`, for which the inhibition is 4.3%.

With `Brc1ccc(-c2noc(-c3ccccc3)n2)o1`, the inhibition is 11.2%.

For the compound `O=S1(=O)CCO[C@H]2Cc3ccccc3[C@H]2N1Cc1ccccc1`, the inhibition was 10%.

For `CCOc1ccc(OCc2cccc(C(=O)N(CC)CC)c2)cc1`, the inhibition is 21.6%.

For `COCC(=O)Nc1c(I)c(C(=O)NCC(O)CO)c(I)c(C(=O)N(C)CC(O)CO)c1I` (stereo not given), the inhibition is 6%.

Turning to `Cn1c(SCC(=O)Nc2cccc(NC(=O)c3cccs3)c2)nnc1-c1ccncc1`, the inhibition was -9.32%.

Consider `COc1ccc2nc(N3CCN(C(=O)c4ccc([N+](=O)[O-])o4)CC3)sc2c1`, for which the inhibition was 42.2% (active).

On to `O=C(CCc1nc2ccccc2c(=O)[nH]1)OCC(=O)c1cccc(Cl)c1`, for which the inhibition is 18.5%.

On to `CCc1cc(C(=O)Nc2nnc(C3CC3)s2)sc1C`, for which the inhibition is 14.7%.

On to `COC(C/C=C/C(=O)[C@@H](C)OCc1ccccc1)OC`, for which the inhibition was 54.5% (active).

Consider `Cc1ccc(CSCC(N)C(=O)O)cc1` (stereo not given), for which the inhibition was 13.8%.

As to `CCN(c1ccc(NC(=O)COC(=O)CCc2nc3ccccc3n2-c2ccccc2)cc1)C(C)C`, the inhibition is 13.1%.

On to `CN[C@H](C(=O)NC[C@H]1O[C@@H](n2cnc3c(N)ncnc32)[C@H](O)[C@@H]1O)[C@@H](C)OCc1ccccc1`, for which the inhibition is 0.16%.

Turning to `Cc1c(C)n(Cc2ccc(Cl)cc2)c2ccc(C(=O)NCCCN3CCOCC3)cc12`, the inhibition was 5.97%.

For the compound `CCO[C@H]1OC(C(=O)N2CCN(Cc3ccccc3)CC2)=C[C@@H](c2cn(C(C)=O)c3ccccc23)[C@@H]1CCCO`, the inhibition is 15%.

As for `Cn1c(SCC(=O)Nc2ccc(N3CCOCC3)cc2)nnc1C(F)(F)F`, the inhibition is -4.28%.

Consider `Cc1c2cnn(CC(=O)NCCCN3CC(C)CC(C)C3)c(=O)c2c(C)n1Cc1ccc(Cl)cc1` (stereo not given), for which the inhibition was -4.29%.

On to `C/C(=N\Nc1nc(N2CCOCC2)nc(N2CCOCC2)n1)c1ccc([N+](=O)[O-])cc1`, for which the inhibition was 14%.

With `COc1ccc(/C(N)=N/OC(=O)Oc2ccccc2)cc1`, the inhibition was 5.03%.

In the case of `O=C(/C=C/c1ccc(Cl)c([N+](=O)[O-])c1)c1ccc(O)cc1`, the inhibition was 41.3% (active).

Take `O=C1COc2ccc(C(=O)COC(=O)c3cccnc3Cl)cc2N1`: the inhibition is -6.62%.

`CN(Cc1cccs1)C(=O)Cc1c[nH]c2ccccc12`: the inhibition was 14.6%.

For the compound `COc1ccc(Cc2nnc(SCC(=O)Nc3ccc(C)c(C)c3)o2)cc1OC`, the inhibition is 7.89%.

Regarding `O=C(O)Cc1csc(-c2cccc(Oc3ccccc3)c2)n1`, the inhibition was 7.9% and -6.65%.

`CCN=C1S/C(=C\c2cc(Br)ccc2OCC(=O)OCC)C(=O)N1CC`: the inhibition was 25.5%.

Take `O=[N+]([O-])c1ccc(N/N=C/c2ccccc2)cc1`: the inhibition was 40.7% (active).

With `N/C(=N\OC(=O)CCc1ccccc1)c1cccnc1`, the inhibition was 21.7%.

As to `O=C(COC(=O)/C=C/c1ccc(S(=O)(=O)N2CCCCCC2)cc1)NCc1ccccc1Cl`, the inhibition is 35.9%.

For the compound `Oc1c(Cl)cc(Cl)c(Cl)c1Cc1c(O)c(Cl)cc(Cl)c1Cl`, the inhibition was 91% (active).

`CN(C)Cc1c(O)ccc2c(=O)c(-c3ccccc3Cl)coc12`: the inhibition is 1.49%.

As to `O=C(OCC(=O)N1CCc2ccccc21)C1CCCN1S(=O)(=O)c1ccc(Cl)cc1` (stereo not given), the inhibition was -10.6%.

As for `CCN(CC)C(=O)c1sc2nc(-c3ccccc3)ccc2c1N`, the inhibition was 21%.

Consider `CCOC(=O)c1ccccc1CN1C(=O)c2ccccc2S1(=O)=O`, for which the inhibition was 43.5% (active).

Turning to `CC(C)Cn1c(N)c(C(=O)NCc2cccs2)c2nc3ccccc3nc21`, the inhibition is 43.7% (active).

For the compound `Cc1ccc(-c2csc(-c3c[nH]c4ccccc34)n2)cc1`, the inhibition was 60.4% (active).

Turning to `O=[N+]([O-])c1ccc(N2CCN(c3ccc(O)cc3)CC2)c(Cl)c1`, the inhibition is 40.3% (active).

`O=C(O)c1cccc(NC(=S)N/N=C/c2c[nH]c3ccccc23)c1`: the inhibition is 19%.

For the compound `Cc1cc(C)c([N+](=O)[O-])cc1-c1ccc(/C=N/NC(=O)c2nonc2N)o1`, the inhibition is -16.4%.

In the case of `CCOC(=O)C(=CNc1cccc(C)n1)C(=O)OCC`, the inhibition was -6.8%.

Take `O=C(O)C1C2C=CC(C2)C1C(=O)NCc1ccccc1` (stereo not given): the inhibition was -21.1%.

Turning to `O=[N+]([O-])c1ccc2oc(-c3cccc(O)c3)nc2c1`, the inhibition was 45.7% (active).

As to `Cc1cccc(NC(=O)c2nc(S(=O)(=O)Cc3ccccc3)ncc2Cl)c1`, the inhibition was 23.9%.

Turning to `CCOc1cc(/C=N/NC(=O)c2cc(-c3ccccc3)nc3ccccc23)ccc1O`, the inhibition is 11.6%.

On to `O=c1c2ccccc2nc(N/N=C/c2ccccc2)n1O`, for which the inhibition was 12.3%.

Consider `COc1ccc(/C(N)=N/OC(=O)Cc2ccccc2)cc1`, for which the inhibition was 46.5% (active).

For the compound `COc1cccc(CNC(=O)C2CCN(S(=O)(=O)c3cccc4cccnc34)CC2)c1`, the inhibition was 13.9%.

Turning to `CCn1nccc1C(=O)Nc1ccc(Cl)c(Cl)c1`, the inhibition is 44% (active).

As to `CC(=O)Nc1ccc(S(=O)(=O)N2CCC(C(=O)NC3CC3)CC2)cc1`, the inhibition was 5.84%.

For the compound `CN(C)CCN(C(=O)C1=COCCO1)c1nc2ccc(Cl)cc2s1`, the inhibition was 66.5% (active).

In the case of `O=[N+]([O-])c1ccc(S(=O)(=O)Nc2cccc(-c3ccc(N4CCCC4)nn3)c2)cc1`, the inhibition is 11.6%.

Turning to `COc1ccc(NC(=O)CNC(=O)Cc2ccccc2)cc1OC`, the inhibition is -6.35%.

(Values after PubChem BioAssay AID463190 (Sanford-Burnham Center for Chemical Genomics, 2010).)
